Screening data deposited in PubChem by Johns Hopkins Ion Channel Center.
Compounds with a hit are over-represented: about 1.6% of the library has one in this group of screens.
KCNQ2 block = rat KCNQ2 potassium channel inhibitors, primary screen, cell-based, CHO-K1, FluxOR thallium flux, B-score; Potassium voltage-gated channel subfamily KQT member 2 (Rattus norvegicus), O88943; 20 min; active compounds read low; B-score at 10 µM; 1.1% of 310,000 active;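 active = fluorescence ratio B-score at most minus 3 library SDs, with starting brightness B-score within 2 library SDs, cut at about -5.5 in these data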
KCNQ2 pot = potentiators of rat KCNQ2 potassium channel. CHO-K1 KCNQ2, FluxOR thallium flux fluorescence; active compounds read high. B-score at 10 µM. 0.54% of 310,000 active;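 active = fluorescence ratio B-score at least 3 SD of library B-scores, with initial fluorescence B-score within 3 of them, cut at about 5.3 in these data; same plate scores as AID 2156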;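 also: B-score of peak minus minimum over baseline fluorescence ratio after K+ and Tl+ stimulus; positive B-score means potentiation of KCNQ2 with more thallium influx and brighter signal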
Kir21 confirm = mouse Kir2.1 channel blockers, retest, confirmation, cell-based, FluxOR thallium flux, duplicate | AID 2032, 2009 | 41% of 2,300 active | shares compounds with KCNQ2 pot | Tl flux remaining, % of negative control (active compounds read low), % at 10 µM | Kir2.1-expressing cells, FluxOR thallium flux fluorescence; active compounds read low;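 active = Primary-screen hit whose thallium flux fell at least 3 control SD below untreated wells in both duplicates, with normal baseline fluorescence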
HEK293 ctr = counter-screen for Kir2.1 inhibitors: effect in parental HEK293 cells; FluxOR signal as % of negative control (100 = no effect), % at 10 µM; AID 2105; shares compounds with KCNQ2 pot; FluxOR thallium flux fluorescence; 0% = unstimulated blank wells; 19% of 2,300 active;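 active = dye signal at least 3 control SD above or below untreated wells in both duplicates, raw fluorescence within 3, either direction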;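 also: percent is based on the flux ratio of peak minus minimum fluorescence over baseline F0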
CHO-K1 Tl ctr = nonspecific thallium flux increase in parental CHO-K1, confirmation, counter-screen for KCNQ2 potentiator project, cell-based, FluxOR thallium flux, duplicate. shares compounds with KCNQ2 pot. parental CHO-K1 cells, FluxOR thallium flux fluorescence; zero = vehicle mean+3SD, 100% = vehicle-minus-blank window. activity increase over 3SD of controls, % at 10 µM. 43% of 1,200 active;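 active = signal rise of at least 3 SD above the untreated control mean, in both duplicate wells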;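 also: counter screen of KCNQ2 potentiator hits so any rise reflects channel-independent effects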
KCNQ1 sel pot = human KCNQ1 channel potentiation off-target, confirmation, selectivity assay for KCNQ2 potentiator project, cell-based, CHO, FluxOR thallium flux; CHO KCNQ1 stable, FluxOR thallium flux fluorescence; beyond 3SD, as % of vehicle-control signal; 28% of 1,200 active; shares compounds with KCNQ2 pot; AID 2283, 2010; activation over 3SD threshold, % at 10 µM;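 active = fluorescence ratio rise of at least 3 SD of vehicle wells above their mean, in both replicate wells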
KCNQ2 pot confirm = rat KCNQ2 channel potentiators, confirmation, cell-based, CHO, FluxOR thallium flux, duplicate; shares compounds with KCNQ2 pot; 68% of 1,200 active; potentiation, less the hit threshold, % at 10 µM; CHO-KCNQ2 cells, FluxOR thallium flux fluorescence;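 active = fluorescence ratio rising 3 SD or more over the vehicle control mean in both replicates, plus primary screen hit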;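 also: peak minus minimum thallium fluorescence divided by baseline after K/Tl stimulus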
Kir2-1 sel = mouse Kir2.1 channel activation off-target, confirmation, selectivity assay for KCNQ2 potentiator project, cell-based, HEK293, FluxOR thallium flux. activity over 3SD threshold, % at 10 µM. 2% of 1,200 active. HEK293 Kir2.1, FluxOR thallium flux fluorescence. AID 2345, 2010. shares compounds with KCNQ2 pot;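 active = fluorescence ratio rise of at least 3 SD above the vehicle-control mean, seen in both replicates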
KCNQ2 W236L MoA = potentiators of retigabine-insensitive KCNQ2 W236L, mechanism study for KCNQ2 potentiator project, cell-based, rat KCNQ2 W236L, CHO, automated patch clamp. shares compounds with KCNQ2 pot. automated patch clamp current. current increase over 3SD of negative controls (%), active compounds read high, % at 25 µM. 10% of 940 active;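 active = current increase at least 3 SD of the untreated controls above them in both duplicate recordings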
Target sequence (O88943 whole entry W236L, looked up): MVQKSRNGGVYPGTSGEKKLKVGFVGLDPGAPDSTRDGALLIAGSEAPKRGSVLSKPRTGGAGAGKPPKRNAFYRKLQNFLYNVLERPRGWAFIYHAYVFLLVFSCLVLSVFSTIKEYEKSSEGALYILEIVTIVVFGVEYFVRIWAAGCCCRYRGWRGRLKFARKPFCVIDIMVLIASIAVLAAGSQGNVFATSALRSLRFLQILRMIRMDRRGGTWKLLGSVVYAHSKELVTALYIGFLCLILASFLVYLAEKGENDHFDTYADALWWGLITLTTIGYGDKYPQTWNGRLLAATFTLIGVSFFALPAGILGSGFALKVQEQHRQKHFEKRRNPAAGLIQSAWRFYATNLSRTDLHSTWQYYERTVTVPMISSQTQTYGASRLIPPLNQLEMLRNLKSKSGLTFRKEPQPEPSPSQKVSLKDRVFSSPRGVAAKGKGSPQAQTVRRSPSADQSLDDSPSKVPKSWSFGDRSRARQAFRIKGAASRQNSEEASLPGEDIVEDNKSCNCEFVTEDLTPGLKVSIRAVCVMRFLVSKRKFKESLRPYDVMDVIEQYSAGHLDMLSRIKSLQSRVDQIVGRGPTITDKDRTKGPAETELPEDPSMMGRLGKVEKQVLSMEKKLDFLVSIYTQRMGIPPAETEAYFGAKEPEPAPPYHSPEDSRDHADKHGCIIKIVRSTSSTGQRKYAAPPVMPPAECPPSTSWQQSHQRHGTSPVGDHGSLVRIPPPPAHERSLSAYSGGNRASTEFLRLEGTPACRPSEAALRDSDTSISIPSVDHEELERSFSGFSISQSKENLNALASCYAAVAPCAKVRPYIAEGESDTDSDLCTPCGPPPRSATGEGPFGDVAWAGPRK
Each line names hits and unclear results; the compound was inactive in the other large screens (follow-up assays come after a bar, where shown).

CCOc1cc(N2CCOCC2)c(OCC)cc1NC(=O)Cc1cccc(OC)c1	KCNQ2 pot 10 | Kir21 confirm inactive | HEK293 ctr inactive | CHO-K1 Tl ctr 36 | KCNQ1 sel pot 14 | KCNQ2 pot confirm 72 | Kir2-1 sel inactive | KCNQ2 W236L MoA inactive
Cc1ccc(-c2nc3c(Cl)cc(Cl)cc3c(=O)n2O)cc1	KCNQ2 pot 17 | Kir21 confirm inactive | HEK293 ctr 542% | CHO-K1 Tl ctr 4.1 | KCNQ1 sel pot 2.4 | KCNQ2 pot confirm 102 | Kir2-1 sel 0.8 | KCNQ2 W236L MoA inactive
COC(=O)CSC1=NS(=O)(=O)c2ccccc21	KCNQ2 block -7.9 | Kir21 confirm 58% | HEK293 ctr inactive
CC(=O)c1cc2c(cc1NC(=O)c1ccc(Cl)cc1)OCCO2	none
CNC(=O)c1ncnnc1N(C)C(=O)NCc1ccccc1	KCNQ2 pot 9.8 | Kir21 confirm inactive | HEK293 ctr inactive | CHO-K1 Tl ctr 0.9 | KCNQ1 sel pot inactive | KCNQ2 pot confirm inactive | Kir2-1 sel inactive
Cc1ccccc1OCc1nc(C#N)c(N2CCCC2)o1	none (no result: KCNQ2 pot)
Cn1ncc2c(O/N=C(\N)c3ccc(C(C)(C)C)cc3)ncnc21	KCNQ2 pot 6.2 | Kir21 confirm inactive | HEK293 ctr inactive | CHO-K1 Tl ctr 47 | KCNQ1 sel pot inactive | KCNQ2 pot confirm 6.1 | Kir2-1 sel inactive | KCNQ2 W236L MoA inactive
CN1CCN(C(=O)/C(=C\c2cccnc2)NC(=O)c2cccc(Br)c2)CC1	none
Cc1ccc(NC(=O)CN2C(=O)NC3(CCCc4ccccc43)C2=O)cc1S(=O)(=O)N1CCOCC1 (configuration not stated)	none (no result: KCNQ2 pot)
COc1ccc(-c2oc3ccccc3c(=O)c2OC(C)=O)cc1	KCNQ2 pot 6.7 | Kir21 confirm inactive | HEK293 ctr 310.5% | CHO-K1 Tl ctr 88.8 | KCNQ1 sel pot inactive | KCNQ2 pot confirm 19.3 | Kir2-1 sel inactive | KCNQ2 W236L MoA inactive
CCc1ccc(NC(=S)N(CCN(C)C)C(C)c2ccncc2)cc1 (configuration not stated)	none
C=CCNC(=O)N1CCCC(C(=O)c2cccc(OC(C)C)c2)C1 (configuration not stated)	none (no result: KCNQ2 pot)
Cc1cc(C)cc(OC(C)C(=O)Nc2ccccc2C(=O)NCc2cccnc2)c1 (configuration not stated)	none
CCOC(=O)COc1nc(-c2ccco2)cc(-c2ccco2)c1C#N	none (no result: KCNQ2 pot)
CCCn1c(N)c(N(CCOC)C(=O)/C=C/c2ccc(C(=O)OC)cc2)c(=O)[nH]c1=O	none (no result: KCNQ2 pot)
CCCCCC(=O)Cc1cc(O)cc2c1C(=O)Oc1cc(O)c(C(=O)O)c(CCCCC)c1O2	KCNQ2 pot 7.5 | Kir21 confirm inactive | HEK293 ctr inactive | CHO-K1 Tl ctr inactive | KCNQ1 sel pot 43 | KCNQ2 pot confirm 8.8 | Kir2-1 sel inactive | KCNQ2 W236L MoA inactive
CC1(C)NC(=O)N(CCCOc2ccc(Br)cc2Cl)C1=O	none
Nn1c(C2CCC2)nc2cc(Cl)ccc2c1=O	none
O=C(CNCc1ccccc1)Nc1ccccc1-c1ccccc1	none (no result: KCNQ2 pot)
S=c1nc(Cc2ccccc2)[nH]c2ccccc12	KCNQ2 pot 11.2 | Kir21 confirm inactive | HEK293 ctr 323.0% | CHO-K1 Tl ctr 45.3 | KCNQ1 sel pot inactive | KCNQ2 pot confirm 40.4 | Kir2-1 sel inactive | KCNQ2 W236L MoA inactive
O=C(NCc1ccco1)c1cc2nc(C3CC3)cc(C(F)(F)F)n2n1	none
COc1cccc(OCC(=O)O)c1	none (no result: KCNQ2 pot)
CN(C)CCOc1ccccc1Cc1ccccc1	none
Cc1nc2ccc(S(=O)(=O)NCC(=O)N3CCCC(C)C3)cc2s1 (configuration not stated)	none (no result: KCNQ2 pot)
Cn1nc(C(F)(F)F)c2cc(NC(=O)OCc3ccc(C(C)(C)C)cc3)sc21	KCNQ2 pot 6.3 | Kir21 confirm inactive | HEK293 ctr inactive | CHO-K1 Tl ctr 38 | KCNQ1 sel pot inactive | KCNQ2 pot confirm inactive | Kir2-1 sel inactive
CCC(=O)C1CCCN(C(=O)CCc2nnc(-c3ccc(C(C)=O)s3)o2)C1 (configuration not stated)	none
CCc1nnc(NC(=O)c2nc(S(=O)(=O)Cc3cccc(C)c3)ncc2Cl)s1	KCNQ2 pot 18 | CHO-K1 Tl ctr 5.0 | KCNQ1 sel pot inactive | KCNQ2 pot confirm 64 | Kir2-1 sel inactive | KCNQ2 W236L MoA 19%
COc1ccccc1CNCc1cccc(Oc2ccccc2)c1	none | Kir21 confirm inactive | HEK293 ctr inactive
CC(=O)Oc1cc2c3c(c1)/C(=C1/SC(=S)NC1=O)C(=O)N3C(C)(C)C=C2C	KCNQ2 pot 6.8 | Kir21 confirm inactive | HEK293 ctr inactive | CHO-K1 Tl ctr inactive | KCNQ1 sel pot 12 | KCNQ2 pot confirm inactive | Kir2-1 sel inactive
Cc1ccccc1CN1CCN(C2CCC2)CC1CCO (configuration not stated)	none
COc1ccc(-c2[nH]ncc2CNC(C)c2ccccc2Cl)cc1F (configuration not stated)	none | Kir21 confirm 60% | HEK293 ctr inactive
Cc1ccc(S(=O)(=O)NCc2c(-c3ccccc3)noc2C)cc1	none (no result: KCNQ2 pot)
CC(C)C(CCNC1CCN(C)CC1)c1ccc(Cl)cc1 (configuration not stated)	none (no result: KCNQ2 pot)
Cc1cc(Cl)c2oc(C(=O)N3CCN(c4cccc(C)n4)CC3)c(C)c2c1	none (no result: KCNQ2 pot)
CCn1c(NC(=O)Nc2cccc(C)c2C)cc2sccc21	none (no result: KCNQ2 pot)
C=CCNCCCOc1ccc(Cl)cc1C(C)(C)C	none (no result: KCNQ2 pot) | Kir21 confirm 27.5% | HEK293 ctr inactive
COc1cc2c(cc1OC)CN(c1ccc3ccccc3n1)CC2	none (no result: KCNQ2 pot) | Kir21 confirm 56% | HEK293 ctr 132%
Cc1ccccc1/C=C1\CCCc2ccccc2C1=O	none (no result: KCNQ2 pot)
CCCOc1ccc(C(=O)NNC(=S)NC(=O)c2ccccc2)cc1	KCNQ2 pot 20 | Kir21 confirm inactive | HEK293 ctr inactive | CHO-K1 Tl ctr inactive | KCNQ1 sel pot 3.3 | KCNQ2 pot confirm inactive | Kir2-1 sel inactive
O=C(COC(=O)c1ccccn1)Nc1cccnc1Cl	none (no result: KCNQ2 pot)
Cc1ccc(COc2cccc3c2CCN(Cc2ccc(F)cc2)C3=O)cc1	none (no result: KCNQ2 pot)
COC(=O)CSc1ccccc1C(=O)OC	none (no result: KCNQ2 pot)
O=C(Nc1ccc2ccccc2c1)c1ccc(Cl)cc1Cl	none
C(=C\n1nnc2ccccc21)/c1ccccn1	none
C/C(=N\Nc1ccc(C)c(Cl)c1)c1cccnc1	none (no result: KCNQ2 pot)
